Test [1] has as its target Cytochrome P450 2D6 (Homo sapiens) (UniProt P10635). Nature of the test: Cytochrome P450 Family 2 Subfamily D Member 6 (CYP2D6) small molecule antagonists: luciferase reporter qHTS assay (AID 1671196). Further: nearly all actives have a fitted effect of over 50% in size. Particulars: P450-Glo CYP2D6 enzyme assay, luciferin luminescence, 1 h; series mostly up to 115 µM. Put shortly: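 P450-Glo format: CYP2D6 converts a proluciferin substrate to luciferin in an NADPH-driven reaction lasting 1 h at room temperature. Light output, proportional to CYP2D6 activity, reflects interference by test chemicals.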
(A reporter such as luciferase makes a cellular process visible.)

Test [2] addresses Cytochrome P450 2C9 (Homo sapiens) (UniProt P11712). Nature of the test: Cytochrome P450 Family 2 Subfamily C Member 9 (CYP2C9) small molecule antagonists: luciferase reporter qHTS assay (AID 1671198). Further: nearly all actives have a fitted effect of over 50% in size. Particulars: P450-Glo CYP2C9 enzyme assay, luciferin luminescence; series mostly up to 115 µM. Put shortly:
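Enzyme-substrate mix preincubated with compound 10 min at room temperature; reaction started with NADPH regeneration solution, 1 h 37C. Luminescent luciferin product read after 20 min detection reagent.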

In test [3] the target is Cytochrome P450 1A2 (Homo sapiens) (UniProt P05177). Nature of the test: Cytochrome P450 Family 1 Subfamily A Member 2 (CYP1A2) small molecule antagonists: luciferase reporter qHTS assay (AID 1671199). Further: nearly all actives have a fitted effect of over 50% in size. Particulars: P450-Glo CYP1A2 enzyme, luciferin luminescence, 1 h; series mostly up to 53 µM. The method in brief: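 Inhibition of CYP1A2 conversion of proluciferin to luciferin, detected by luminescence. Reaction run 1 h at room temperature with NADPH regeneration after brief compound preincubation.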
Chain of Cytochrome P450 1A2 (Homo sapiens) (P05177 whole entry, looked up): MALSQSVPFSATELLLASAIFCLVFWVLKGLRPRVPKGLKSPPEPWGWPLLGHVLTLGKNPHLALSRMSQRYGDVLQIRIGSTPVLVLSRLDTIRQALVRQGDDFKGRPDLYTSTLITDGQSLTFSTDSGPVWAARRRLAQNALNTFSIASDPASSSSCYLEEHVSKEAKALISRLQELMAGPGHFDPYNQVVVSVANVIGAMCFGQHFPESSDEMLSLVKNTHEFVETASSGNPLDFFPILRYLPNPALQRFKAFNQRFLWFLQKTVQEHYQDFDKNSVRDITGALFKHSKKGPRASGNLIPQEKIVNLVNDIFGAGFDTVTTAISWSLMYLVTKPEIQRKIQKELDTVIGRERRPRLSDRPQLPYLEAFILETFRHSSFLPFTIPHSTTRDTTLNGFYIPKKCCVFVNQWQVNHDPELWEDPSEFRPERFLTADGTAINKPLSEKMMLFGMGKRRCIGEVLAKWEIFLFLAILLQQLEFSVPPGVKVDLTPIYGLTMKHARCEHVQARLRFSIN

In test [4] the target is Voltage-gated inwardly rectifying potassium channel KCNH2 (Homo sapiens) (UniProt Q12809). Nature of the test: Human Ether-a-go-go-Related Gene (hERG) channel small molecule antagonists: fluorescence cell-based qHTS assay (AID 1671200). Further: nearly all actives have a fitted effect of over 50% in size. Particulars: hERG-U2OS cells, FluxOR thallium flux fluorescence; series mostly up to 76.8 µM. The method in brief:
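Thallium flux as potassium surrogate: FluxOR II dye loaded 1 h at room temperature into hERG-expressing U2OS cells, then stimulus buffer added after 10 min. Kinetic 480 nm excitation/540 nm emission read, 2 min.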

Test [5] concerns the target Cytochrome P450 3A4 (Homo sapiens) (UniProt P08684). Kind of test: Cytochrome P450 Family 3 Subfamily A Member 4 (CYP3A4) small molecule antagonists: luciferase reporter qHTS assay (AID 1671201). Further: nearly all actives have a fitted effect of over 50% in size. Particulars: P450-Glo CYP3A4 enzyme, luciferin luminescence, 1 h; series mostly up to 115 µM. Put shortly:
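Recombinant human CYP3A4 converts a proluciferin substrate to luciferin over 1 h at room temperature after NADPH regeneration solution is added (compound preincubated 10 min); detection reagent stops reaction, luminescence read 20 min later as relative units.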

Test [6] addresses Cytochrome P450 2C19 (Homo sapiens) (UniProt P33261). Kind of test: Cytochrome P450 Family 2 Subfamily C Member 19 (CYP2C19) small molecule antagonists: luciferase reporter qHTS assay (AID 1671197). Further: nearly all actives have a fitted effect of over 65% in size. As to conditions: P450-Glo CYP2C19 enzyme, luciferin luminescence, 1 h; series mostly up to 52.9 µM. Put shortly:
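Luminescent readout of CYP2C19 activity: luciferin product detected 20 min after adding detection reagent. Before that, compound and enzyme-substrate mix preincubated 10 min at room temperature; NADPH-regenerating system started a 1 h, 37C reaction. Ketoconazole as positive control.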

Values joined by “and” are separate entries in the source; they are usually repeats but may differ in a detail not shown here. Equal entries are not always repeated. Records with an inconclusive call do not appear. Values without a mark were called inactive. Active and inactive are the calls of the source. The call rests on the fitted dose curve; in most records, active means well fitted curve in the direction sought with a large enough effect in the repeat runs; inconclusive means weak or mixed curves; inactive means no such curve, though single readings can be large; an effect the other way counts as inactive or inconclusive.
On the % scale 0 is the no-effect control and ±100 the full control effect; potency means the concentration at half of the fitted maximal effect.

Chain of Cytochrome P450 2C9 (Homo sapiens) (P11712 whole entry, looked up): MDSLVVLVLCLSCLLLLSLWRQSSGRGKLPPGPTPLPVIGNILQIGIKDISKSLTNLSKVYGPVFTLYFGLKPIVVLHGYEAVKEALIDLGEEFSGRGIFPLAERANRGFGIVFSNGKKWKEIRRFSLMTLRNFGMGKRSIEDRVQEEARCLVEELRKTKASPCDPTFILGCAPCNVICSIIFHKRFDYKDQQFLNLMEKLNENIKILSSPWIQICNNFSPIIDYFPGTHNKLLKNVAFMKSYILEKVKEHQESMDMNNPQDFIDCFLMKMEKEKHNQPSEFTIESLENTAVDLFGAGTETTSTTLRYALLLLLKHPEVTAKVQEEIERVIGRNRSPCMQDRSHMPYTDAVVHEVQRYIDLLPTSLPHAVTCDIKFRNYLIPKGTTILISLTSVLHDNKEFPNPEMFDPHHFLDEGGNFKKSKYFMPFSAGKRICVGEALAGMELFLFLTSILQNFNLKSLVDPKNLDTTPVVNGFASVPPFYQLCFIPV
Chain of Cytochrome P450 3A4 (Homo sapiens) (P08684 whole entry, looked up): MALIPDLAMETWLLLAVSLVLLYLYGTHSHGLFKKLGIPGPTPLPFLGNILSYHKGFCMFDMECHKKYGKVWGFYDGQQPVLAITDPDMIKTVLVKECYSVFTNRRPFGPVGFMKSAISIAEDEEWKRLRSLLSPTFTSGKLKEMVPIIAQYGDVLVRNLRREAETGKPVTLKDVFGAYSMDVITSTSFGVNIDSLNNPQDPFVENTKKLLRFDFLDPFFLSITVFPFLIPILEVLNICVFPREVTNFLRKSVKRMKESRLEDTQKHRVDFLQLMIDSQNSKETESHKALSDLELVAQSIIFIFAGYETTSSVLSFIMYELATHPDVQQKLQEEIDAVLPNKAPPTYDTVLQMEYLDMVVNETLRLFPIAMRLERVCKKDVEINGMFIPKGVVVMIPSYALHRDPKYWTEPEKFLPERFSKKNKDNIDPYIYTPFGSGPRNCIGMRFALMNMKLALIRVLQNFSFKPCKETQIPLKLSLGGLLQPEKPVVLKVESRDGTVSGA
Chain of Cytochrome P450 2D6 (Homo sapiens) (P10635 whole entry, looked up): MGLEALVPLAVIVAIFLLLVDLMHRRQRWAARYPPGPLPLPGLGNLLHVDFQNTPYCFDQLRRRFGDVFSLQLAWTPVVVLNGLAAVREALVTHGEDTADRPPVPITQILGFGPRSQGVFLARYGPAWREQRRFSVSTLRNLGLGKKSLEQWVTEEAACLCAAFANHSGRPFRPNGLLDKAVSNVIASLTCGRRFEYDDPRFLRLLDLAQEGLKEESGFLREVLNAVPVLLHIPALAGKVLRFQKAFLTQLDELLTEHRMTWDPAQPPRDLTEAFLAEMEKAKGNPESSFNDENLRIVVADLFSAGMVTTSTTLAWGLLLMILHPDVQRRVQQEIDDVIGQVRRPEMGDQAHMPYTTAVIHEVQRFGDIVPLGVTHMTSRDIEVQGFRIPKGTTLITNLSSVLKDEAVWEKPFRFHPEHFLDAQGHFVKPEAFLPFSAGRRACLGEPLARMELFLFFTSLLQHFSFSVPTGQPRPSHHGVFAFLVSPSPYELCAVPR
Chain of Voltage-gated inwardly rectifying potassium channel KCNH2 (Homo sapiens) (Q12809 whole entry, looked up): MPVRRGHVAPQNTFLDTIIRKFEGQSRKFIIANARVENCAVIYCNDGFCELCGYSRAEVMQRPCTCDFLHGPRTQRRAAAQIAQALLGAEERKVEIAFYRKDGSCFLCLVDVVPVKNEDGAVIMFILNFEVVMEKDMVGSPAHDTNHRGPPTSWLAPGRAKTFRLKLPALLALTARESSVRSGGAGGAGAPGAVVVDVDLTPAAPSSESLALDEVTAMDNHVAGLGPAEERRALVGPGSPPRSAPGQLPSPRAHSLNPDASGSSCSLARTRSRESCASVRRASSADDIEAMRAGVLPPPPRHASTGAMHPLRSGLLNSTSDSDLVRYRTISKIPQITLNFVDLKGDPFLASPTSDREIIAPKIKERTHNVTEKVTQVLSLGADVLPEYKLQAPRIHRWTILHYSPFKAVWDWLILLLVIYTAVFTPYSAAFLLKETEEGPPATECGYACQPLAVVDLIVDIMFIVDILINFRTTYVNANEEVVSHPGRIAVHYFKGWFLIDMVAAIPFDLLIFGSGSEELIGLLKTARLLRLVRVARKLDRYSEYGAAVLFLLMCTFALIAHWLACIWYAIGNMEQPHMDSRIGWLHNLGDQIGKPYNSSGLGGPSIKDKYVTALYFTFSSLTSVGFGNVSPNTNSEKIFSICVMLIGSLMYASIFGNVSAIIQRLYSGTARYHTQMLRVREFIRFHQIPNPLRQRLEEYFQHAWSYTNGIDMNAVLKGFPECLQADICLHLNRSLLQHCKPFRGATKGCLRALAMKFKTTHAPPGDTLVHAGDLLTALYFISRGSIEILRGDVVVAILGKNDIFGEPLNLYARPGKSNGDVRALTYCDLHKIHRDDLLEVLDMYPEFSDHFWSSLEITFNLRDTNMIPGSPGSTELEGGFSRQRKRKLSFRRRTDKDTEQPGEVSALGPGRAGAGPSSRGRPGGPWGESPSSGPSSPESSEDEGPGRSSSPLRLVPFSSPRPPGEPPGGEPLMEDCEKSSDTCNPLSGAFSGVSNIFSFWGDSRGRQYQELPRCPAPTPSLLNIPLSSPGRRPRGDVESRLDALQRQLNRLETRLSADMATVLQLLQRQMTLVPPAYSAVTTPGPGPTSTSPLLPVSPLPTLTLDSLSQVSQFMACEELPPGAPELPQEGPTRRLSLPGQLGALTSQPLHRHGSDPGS
Chain of Cytochrome P450 2C19 (Homo sapiens) (P33261 whole entry, looked up): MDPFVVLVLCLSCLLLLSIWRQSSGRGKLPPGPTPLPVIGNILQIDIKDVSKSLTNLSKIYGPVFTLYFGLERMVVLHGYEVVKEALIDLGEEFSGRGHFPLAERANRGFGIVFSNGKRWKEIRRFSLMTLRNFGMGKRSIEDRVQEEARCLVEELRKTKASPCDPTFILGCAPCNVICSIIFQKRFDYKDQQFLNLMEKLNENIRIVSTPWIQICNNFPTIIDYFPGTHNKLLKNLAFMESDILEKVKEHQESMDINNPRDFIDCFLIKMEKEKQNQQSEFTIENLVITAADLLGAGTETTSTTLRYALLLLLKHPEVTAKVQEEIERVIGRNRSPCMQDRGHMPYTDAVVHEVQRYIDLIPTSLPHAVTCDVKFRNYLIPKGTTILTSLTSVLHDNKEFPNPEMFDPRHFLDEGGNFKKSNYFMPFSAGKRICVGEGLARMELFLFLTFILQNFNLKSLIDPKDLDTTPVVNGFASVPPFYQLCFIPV

On to `Cc1ccc(=O)n(-c2ccccc2)c1`, for which the Potency result in test [1], in test [2], in test [3], in test [4] and in test [5] was “inactive” in each case.
As for `CCCc1cc(C(N)=S)ccn1`, the Potency result in test [1], in test [2], in test [3], in test [4] and in test [5] was “inactive” throughout.
Turning to `CCCCNC(=O)NCCCC`, the Potency result in test [1], in test [4] and in test [5] was “inactive” in each case. Further, the Potency was 39.9 µM (active) in test [6] and 35.6 µM (active) in test [3].
`CCc1ccc(O)c(OC)c1`: the Potency result in test [1], in test [2], in test [4] and in test [5] was “inactive” in each case. The Potency in test [3] is 31.7 µM (active).
Take `OC(CCN1CCCCC1)(c1ccccc1)C1CC2C=CC1C2` (stereo unspecified): in test [1], the Potency was 0.776 µM (active). In addition, the Potency result in test [2] and in test [3] was “inactive” in each case.
As to `O=C1CCCC(=O)C1`, the Potency entry in test [1], in test [6], in test [4] and in test [5] was “inactive” throughout.
As to `C=COCC1CCC(CO)CC1` (stereo unspecified), the Potency result in test [1], in test [6], in test [3], in test [4] and in test [5] was “inactive” each time.
`C=C1CC[C@H]2C[C@@H]1C2(C)C`: the Potency result in test [1], in test [6], in test [3], in test [4] and in test [5] was “inactive” each time.
As for `COc1ccc2c(c1)c(CC(=O)OCC(=O)O)c(C)n2C(=O)c1ccc(Cl)cc1`, the Potency entry in test [1], in test [6], in test [3], in test [4] and in test [5] was “inactive” in each case.
Take `O=C1CCCN1C1CCCCC1`: in test [1], the Potency was 35.6 µM (active). In addition, the Potency result in test [2], in test [4] and in test [5] was “inactive” in each case.
Consider `FC(F)OC(Cl)C(F)(F)F` (stereo unspecified), for which the Potency result in test [1], in test [2], in test [4] and in test [5] was “inactive” throughout. Further, the Potency in test [3] is 39.9 µM (active).
On to `Nc1c[n+](N2CCOCC2)no1`, for which the Potency result in test [1], in test [6], in test [3], in test [4] and in test [5] was “inactive” throughout.
Consider `COCCc1ccc(OCC(O)CNC(C)C)cc1` (stereo unspecified), for which, in test [4], the Potency entry is “inactive”.
Turning to `O=C(O)c1ccccc1OP(=O)(O)O`, the Potency entry in test [6], in test [2], in test [4] and in test [5] was “inactive” in each case. In test [3], the Potency was 27.5 µM (active).
`N=C(N)c1ccccc1`: the Potency entry in test [6], in test [2], in test [3], in test [4] and in test [5] was “inactive” in each case.
With `CO/N=C(/C(=O)N[C@@H]1C(=O)N2C(C(=O)OCOC(=O)C(C)(C)C)=C(C)CS[C@H]12)c1csc(N)n1`, the Potency in test [2] is 11 µM (active). The Potency entry in test [4] is “inactive”.
As for `CCc1cccc2c(CCO)c[nH]c12`, the Potency is 17.4 µM (active) in test [6] and 7.76 µM (active) in test [3]. Moreover, the Potency result in test [4] and in test [5] was “inactive” in each case.
Turning to `CCCCCCCCS(=O)(=O)Cl`, the Potency entry in test [6], in test [3], in test [4] and in test [5] was “inactive” each time. Further, in test [2], the Potency is 32 µM (active).
As to `NCCc1cnc[nH]1`, in test [4], the Potency result was “inactive”.
Consider `CCCCC(CC)COC(=O)c1ccccc1O` (stereo unspecified), for which the Potency entry in test [6], in test [2], in test [3], in test [4] and in test [5] was “inactive” in each case.
`CC(=O)OCC(=O)[C@@]1(O)CCC2C3CCC4=CC(=O)CC[C@]4(C)C3[C@@H](O)C[C@@]21C` (stereo partly specified): the Potency entry in test [6], in test [3], in test [4] and in test [5] was “inactive” each time.
As for `c1ccc([C@H]2CN3CCSC3=N2)cc1`, the Potency result in test [6], in test [2], in test [4] and in test [5] was “inactive” each time.
Turning to `c1ccc(CC2=NCCN2)cc1`, the Potency entry in test [2], in test [3], in test [4] and in test [5] was “inactive” throughout.
On to `CS(=O)(=O)O`, for which the Potency entry in test [6], in test [2], in test [4] and in test [5] was “inactive” each time. Further, in test [3], the Potency is 31.9 µM (active).
With `CCOC(=O)CC(C)=O`, the Potency result in test [4] was “inactive”.
On to `C[N+](C)(C)CC(O)CC(=O)[O-]` (stereo unspecified), for which the Potency result in test [6], in test [2], in test [3], in test [4] and in test [5] was “inactive” each time.
Turning to `CCOC(=O)c1c(C)n(C)c2ccc(O)cc12`, the Potency was 7.76 µM (active) in test [6] and 0.512 µM (active) in test [3]. The Potency entry in test [4] was “inactive”.
On to `CCn1nc(C(=O)O)c(=O)c2cc3c(cc21)OCO3`, for which, in test [4], the Potency result was “inactive”.
In the case of `NS(=O)(=O)c1cc2c(cc1Cl)NC(C1CC3C=CC1C3)NS2(=O)=O` (stereo unspecified), the Potency in test [2] is 12.3 µM (active). The Potency result in test [4] is “inactive”.
On to `O=C(CCCN1CCC(O)(c2cccc(C(F)(F)F)c2)CC1)c1ccc(F)cc1`, for which the Potency result in test [6], in test [2], in test [3] and in test [5] was “inactive” in each case.
Turning to `Nc1c2c(nc3ccccc13)CCCC2O` (stereo unspecified), the Potency entry in test [6], in test [2], in test [4] and in test [5] was “inactive” in each case. For the same molecule, the Potency in test [3] was 15.5 µM (active).
For `Cn1c(N)c(N=O)c(=O)n(C)c1=O`, in test [6], the Potency is 58.2 µM (active). The Potency entry in test [2], in test [3], in test [4] and in test [5] was “inactive” each time.
Regarding `Cc1c(O)cccc1O`, the Potency result in test [1] and in test [4] was “inactive” in each case. Further, in test [5], the Potency is 32.5 µM (active).
Regarding `Cc1nc2c([nH]1)c(=O)n(C)c(=O)n2Cc1ccco1`, the Potency result in test [6], in test [2], in test [4] and in test [5] was “inactive” throughout.
Regarding `O=C1CCCCCCCCCCCN1`, the Potency result in test [1] and in test [4] was “inactive” throughout. Besides, the Potency in test [3] was 70.9 µM (active); in test [5] it was 3.55 µM (active) and 7.96 µM (active).
Take `CC(=O)OC/C=C(\C)CC/C=C(\C)CCC=C(C)C`: the Potency in test [6] was 20 µM (active) and 71 µM (active); in test [2] it was 35.6 µM (active); in test [5], 10 µM (active). The Potency entry in test [3] and in test [4] was “inactive” each time.
Regarding `CCN1CCC[C@H]1CNC(=O)c1c(O)c(Cl)cc(Cl)c1OC`, the Potency entry in test [6], in test [2], in test [4] and in test [5] was “inactive” each time.
Take `Brc1c(NC2=NCCN2)ccc2nccnc12`: the Potency entry in test [4] was “inactive”.
For the molecule `Oc1ccc(C2CNCCc3c2cc(O)c(O)c3Cl)cc1` (stereo unspecified), the Potency result in test [3], in test [4] and in test [5] was “inactive” throughout.
On to `CC(=O)Nc1c(I)cc(I)c(C(=O)O)c1I`, for which the Potency in test [1] was 27.5 µM (active); in test [3], 24.5 µM (active). For the same molecule, the Potency result in test [4] and in test [5] was “inactive” in each case.
Take `CCN(CC)CCOCCOC(=O)C1(c2ccccc2)CCCC1`: the Potency result in test [6], in test [2], in test [3] and in test [4] was “inactive” throughout.
For the molecule `CCN(Cc1ccncc1)C(=O)C(CO)c1ccccc1` (stereo unspecified), the Potency entry in test [4] is “inactive”.
As to `CC/C=C\CCOC(C)=O`, the Potency entry in test [6], in test [2], in test [3], in test [4] and in test [5] was “inactive” each time.
Consider `CC(=O)OCC(CCn1cnc2cnc(N)nc21)COC(C)=O`, for which the Potency result in test [6], in test [2], in test [4] and in test [5] was “inactive” throughout.
For `COc1ccc(CCN(C)CCCC(C#N)(c2cc(OC)c(OC)c(OC)c2)C(C)C)cc1OC` (stereo unspecified), the Potency result in test [6] and in test [3] was “inactive” in each case. Besides, the Potency in test [4] is 7.56 µM (active).
Turning to `O=Cc1cccc([N+](=O)[O-])c1`, the Potency result in test [6], in test [2], in test [4] and in test [5] was “inactive” in each case. Besides, in test [3], the Potency is 39.7 µM (active).
Take `Cc1cccn2c(=O)c(-c3nnn[nH]3)cnc12`: the Potency result in test [6] is “inactive”. Besides, the activity change, negative = inhibition is -1.3% [at 23.6 µM] in test [2], 0.271% [at 15.8 µM] in test [4] and 2.55% [at 23.6 µM] in test [5].

The record behind these values is PubChem BioAssay (Tox21).
